GPR151 ag = activators of human GPR151, primary screen, cell-based, PathHunter beta-arrestin, luminescence; hit rate 1% among 650,000; activation, % at 11.2 µM; PathHunter beta-arrestin GPR151 cells; G-protein coupled receptor 151 (Homo sapiens), Q8TDV0; AID 1508602, 2020; in the data active = activation above about 4.9%;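 also: 0% = median of compound wells and 100% = cells with positive control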
FBW7 activator = FBW7 E3 ligase activators, primary screen, biochemical, AlphaScreen, human | F-box/WD repeat-containing protein 7 (Homo sapiens), Q969H0 | AlphaScreen FBW7–phospho-cyclin E peptide binding, activator screen | normalized activity (activation), % at 26.1 µM | hit rate 0.13% among 650,000; in the data active = normalized activity above about 1.9%;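 also: purified mutant Fbw7 with reduced substrate affinity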
TEAD-YAP block = TEAD-YAP interaction inhibition, primary screen, TEAD-YAP interaction inhibitor project, luminescence, HEK-TIYL cells. TEAD-Gal4/YAP UAS-luciferase luminescence. inhibition, % at 9.12 µM. hit rate 1.4% among 640,000. AID 1259422, 2018; in the data active = inhibition above about 32%;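 also: 0% = median of test compound wells and 100% = reference inhibitor wells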
MITF inh = MITF inhibitors, primary screen, biochemical, AlphaScreen, human | Microphthalmia-associated transcription factor (Homo sapiens), O75030 | inhibition, % at 2.6 µM | AID 1259374, 2018 | AlphaScreen MITF homodimerization, bead proximity signal | hit rate 0.91% among 650,000; in the data active = inhibition above about 50%;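 also: 0% = vehicle wells with protein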
Starred values were filed as active, the others as inactive. Rows were chosen to be rich in hits. Some 3.4% of all compounds tested hit in one or more screens of this group.

SMILES	GPR151 ag	FBW7 activator	TEAD-YAP block	MITF inh
COc1ccc(S(=O)(=O)Nc2cc3c4c(oc3c3ccccc23)CCCC4=O)cc1	1	0	56*	13
O=c1c(Nc2cccc(Cl)c2)c(-c2ccccc2)c1=O	-1	0	1	9
CC1(C)CC(=O)C=C(NNC(=O)/C(=C/c2ccccc2)CCO)C1	1	1.9*	11	11
S=C(NCC1CCCO1)Nc1ccc(I)cc1 (stereo not drawn)	2	0	-45	1
CCOC(=O)c1nnn(-c2nonc2N)c1CN(CC)c1ccccc1	-1	0	-8	-3
CCOC(=O)c1c(NC(=O)Cc2ccc(OC)cc2)sc2c1CC(C)(C)OC2	-2	0	-16	-10
O=[N+]([O-])c1cccc(CN2CCCCCCC2)c1	-1	0	-13	42
Cc1cc(C)n(CCc2nc3c4ccccc4nc(=S)n3[nH]2)n1	0	0	49*	7
Cc1cc(/C=C2\C(=O)NC(=S)N(c3ccc(F)cc3)C2=O)c(C)n1-c1cccnc1	-2	0	0	110*
CCCn1cc(NC(=O)c2cc3ccccc3o2)cn1	-1	0	-55	-9
Cn1ncc2cc(Nc3nccc(-c4cncc(N5CCOCC5)c4)n3)ccc21	0	0	69*	0
COc1ccc2cc3c(N)nn(C(=O)c4ccc(F)cc4)c3nc2c1	1	0	36*	11
CCOC(=O)c1cnc2cc(C(F)(F)F)ccc2c1Nc1cc(Cl)ccc1OC	2	0	1	-9
c1ccc(N2CCN(c3nc(Nc4ccc(N5CCOCC5)cc4)c4ncn(C5CCCCC5)c4n3)CC2)nc1	-1	0	25	52*
COCCn1c(C)cc(C(=O)COC(=O)CCc2nc3ccccc3s2)c1C	-2	0	2	-11
O=C(COC(=O)C12CC3CC(CC(O)(C3)C1)C2)Nc1ccc(-c2ccccc2)cc1	1	0	0	2
O=C(O)/C=C/C(=O)Nc1ccc(Oc2ccc(Oc3ccc(NC(=O)/C=C/C(=O)O)cc3)cc2)cc1	1	0	39*	-3
CC(=O)NC(c1ccc(Br)cc1)c1ccc2cccnc2c1O (stereo not drawn)	-1	0	83*	-33
O=[N+]([O-])c1ccc(C(Nc2ccccn2)c2ccc3cccnc3c2O)cc1 (stereo not drawn)	0	-1	72*	15
CCCCN(C)c1nnnc2c1sc1nc(N3CCOCC3)c3c(c12)CC(C)(C)OC3	0	0	-4	-54
CCCNc1nc(N2CCOCC2)nc2c1ncn2-c1ccsc1	-1	-1	50*	20
Cc1c(Nc2ccc(/C=C3\C(=O)Nc4ccccc43)cc2)c(=O)n(-c2ccccc2)n1C	1	0	54*	5
CC(=O)NC(c1ccc(Cl)cc1Cl)c1ccc2cccnc2c1O (stereo not drawn)	3	-1	89*	42
CCOc1ccccc1NS(=O)(=O)c1ccc(OC)cc1	1	1	47*	13
CN(C)c1ccc(-c2cnc3c(NCCCO)nccn23)cc1	-1	-1	-41	-8
SMILES	GPR151 ag	FBW7 activator	TEAD-YAP block	MITF inh
O=C(Nc1nc2ccccc2s1)C1CC2CCC1C2 (stereo not drawn)	0	0	-61	-10
Nc1c[n+]2c(n1-c1ccc(Br)cc1)CCCCC2	1	0	3	1
Cc1ccc(C(=O)O/N=C(\N)c2ccccc2)c(Cl)c1	5	0	74*	4
CCN(CC)c1ccc(/C=N/NC(=O)c2cc(Cl)ccc2O)c(O)c1	-1	0	-5	0
C(=N\n1cnnc1)/c1cccc(OCc2cccc3ccccc23)c1	-1	0	50*	17
Clc1ccccc1-c1cnn2c(NCCc3cccnc3)ccnc12	2	0	65*	-2
Cc1ccc(OCC(=O)Nc2ccccc2F)c(Br)c1	-1	0	38*	1
CC(=O)c1ccc(NC(=O)/C(Cl)=C/c2ccccc2)cc1	-1	0	-1	12
C[C@@H](OCc1ccccc1)[C@@H]1NC(=O)[C@H]2CN(CC3CC3)CCN2C1=O	-2	0	0	10
Cc1cccc(Nc2nc(NCc3ccco3)c3ccccc3n2)c1	0	0	60*	-1
C=CCNc1nc2c(c(=O)n(C)c(=O)n2C)n1CCC(C)C	0	1	33*	19
NC(=O)C(C(=O)/C=C/c1ccc(Cl)cc1)=C1SCCS1	3	0	44*	-18
O=S(=O)(NCC1CCCO1)c1ccc(-c2ccc(S(=O)(=O)NCC3CCCO3)cc2)cc1 (stereo not drawn)	-1	1	52*	13
O=C(Nc1ccc(O)cc1)c1sc2ccccc2c1Cl	-2	0	87*	3
COc1ccc(/C=C/C(=O)N2CCN(c3ccc(OC)cc3)CC2)cc1	1	0	3	8
O=C(O)CCN1C(=O)C(=O)/C(=C(\O)c2ccccc2)C1c1ccc(Cl)cc1 (stereo not drawn)	0	0	-6	17
Cn1cc(-c2ccc3cnc(Nc4ccc(N5CCOCC5)cc4)nc3c2)cn1	2	1	60*	19
COc1cccc(-c2csc3nnc(SCC(=O)c4ccc(NC(C)=O)cc4)n23)c1	0	13*	3	10
CCC(C)NC(=O)Cn1c2cc(OC)c(OC)cc2c2nc(=O)cc(C)n21 (stereo not drawn)	-1	0	7	9
Cc1ccc2c(c1)-c1c(cnn1CC(=O)Nc1cccc(Cl)c1)CO2	0	0	7	6
Cc1csc(CN(C)C2CCC(=O)N(CCCC(C)C)CC2)n1 (stereo not drawn)	1	0	-3	8
COCCOC(=O)C1=C(C)NC2=C(C(=O)CC(c3cccs3)C2)C1c1cccc(OC)c1 (stereo not drawn)	-1	0	14	-9
Cc1cccc(C)c1NC(=O)C1CCCN(S(=O)(=O)c2c(C)noc2C)C1 (stereo not drawn)	0	0	4	-6
COc1ccc(-c2cnc(SCC(=O)Nc3cccc(F)c3)n2C)cc1	-1	0	33*	8
c1ccc(CCNc2c3c(nc4ccccc24)CCC3)cc1	0	1	39*	-14
SMILES	GPR151 ag	FBW7 activator	TEAD-YAP block	MITF inh
O=C(Nc1ccc2nc3n(c(=O)c2c1)CCCCC3)c1cc([N+](=O)[O-])ccc1F	1	0	29	0
CCOCCCNC(=O)c1ccc2c(c1)N=C(CC)c1ccccc1S2	0	0	58*	8
Cc1nc2ccc(NS(=O)(=O)c3ccc(O)c(C(=O)O)c3)cc2s1	0	0	10	35
COc1ccc(O)c(/C=N/n2c(C)csc2=NC(C)C)c1	-2	0	41*	24
O=C(CSc1cccc[n+]1[O-])Nc1ccccc1	1	0	-10	-9
CCN1CCN(S(=O)(=O)c2cccc(Cl)c2)CC1	-1	0	0	4

Assay outcomes: PubChem BioAssay, The Scripps Research Institute Molecular Screening Center
